Data reported in PubChem BioAssay (EPA / NIEHS).
Values joined by “and” are separate entries in the source; they are usually repeats but may differ in a detail not shown here. Equal values may be shown once. Some structures have more than one record in an assay (separate samples or runs), and their calls can disagree. Active and inactive are the calls of the source. Rule for the calls: active = hit-call score of the fitted dose curve at least 0.9, where 1 is the maximum; inactive = score below 0.9.

Assay: ATG_SREBP_CIS: Attagene CIS-FACTORIAL HepG2 Assay for human Sterol Regulatory Element Binding (SREBP) (AID 2282962)
Conditions: HepG2 Attagene cis-factorial SREBP reporter, mRNA; actives raise or lower the signal
Method: ATG_CIS is a cell-based, multiplexed-readout assay that uses HepG2, a human liver cell line, with measurements taken at 24 hours after chemical dosing in a 24-well plate.ATG_SREBP_CIS is one of 52 assay component(s) measured or calculated from the ATG_CIS assay. It is designed to make measurements of mRNA induction, a form of inducible reporter, as detected with fluorescence intensity signals by Reverse transcription polymerase chain reaction (RT-PCR) and Capillary electrophoresis technology.Data from the assay component ATG_SREBP_CIS was analyzed into 1 assay endpoint. This assay endpoint, ATG_SREBP_CIS, was analyzed with bidirectional fitting relative to DMSO as the negative control and baseline of activity. Using a type of inducible reporter, measures of mRNA for gain or loss-of-signal activity can be used to understand the reporter gene at the transcription factor-level as they relate to the gene SREBF1. Furthermore, this assay endpoint can be referred to as a primary readout, because this assay has produced multiple assay endpoints where this one serves a reporter gene function. To generalize the intended target to other relatable targets, this assay endpoint is annotated to the dna binding intended target family, where the subfamily is basic helix-loop-helix leucine zipper.
Human liver HepG2 cells are transiently transfected with multiple reporter transcription units (MRTUs) in 6-well plates using FuGene 6 reagent (Roche; 3 ml FuGene/1 mg DNA). The MRTU constructs are regulated by a cis-regulating element (promoter). […] A major difference between the CIS and TRANS system is that in CIS activities of endogenous TFs are measured, whereas the TRANS assay evaluates changes in activities of exogenous, chimeric NR-Gal4 proteins. […] At the end of 24 hour incubation, total RNA was isolated using TriZol reagent (Invitrogen). The isolated RNA is then reverse-transcribed using oligo(dT) primer and Mo-MLV reverse transcriptase (Invitrogen) with DNAse I (Ambion) treatment for 30 min. The one-tenth of the produced cDNA was amplified by PCR using Taq DNA polymerase (Invitrogen) and two reporter sequence-specific primers. The PCR products were fluorescently labeled by primer extension with 6-arboxyfluorescein (6-FAM) 5'-labeled reporter sequence-specific primer (2 min at 95 C, 20 s at 68 C and 10 min at 72 C) and these products were digested with 5U of HpaI (New England Biolabs) for 2h at 37 C. The fragments were purified using Qiaquick PCR columns (Qiagen), analyzed on an ABI 3130xL genetic analyzer (Applied Biosystems) with peak positions identified by using a set of X-rhodamine (ROX)-labeled MapMarker1000 molecular weight standards (BioVentures). The raw capillary electrophoresis data was processed using Attagraph software (Attagene).
For `C[C@]12CCC(=O)C=C1CC[C@@H]1[C@@H]2CC[C@@]2(C)[C@H]1CC[C@]2(C)O`, the AC50 was 57.5 µM (active) and 45.9 µM (active) and 62.4 µM (active) and the outcome was “inactive”.
With `CCC(C)(CC)c1cc(NC(=O)c2c(OC)cccc2OC)on1` the AC50 was 10.8 µM (active).
With `O=C(NC(=O)c1cc(F)c(F)cc1Cl)Nc1cc(F)ccc1N1CCC(C(=O)O)CC1` the AC50 was 4.65 µM (active).
With `Cc1ccc(O)c(C)c1` the outcome was “inactive”.
For `CCSC(=O)N(CC)C1CCCCC1`, the outcome was “inactive”.
With `C=CC(N)=O` the outcome was “inactive”.
With `Clc1ccc(C(Cl)(Cl)Cl)cc1` the outcome was “inactive”.
For `Oc1ccc(C(c2ccc(O)cc2)(C(F)(F)F)C(F)(F)F)cc1`, the outcome was “inactive”.
In the case of `CC(C)(c1ccccc1)c1ccc(O)cc1`, the outcome is reported as “inactive”.
With `CCCCCCCCCC[N+](C)(C)CCCCCCCCCC` the AC50 was 3.63 µM (active).
In the case of `O=NN(c1ccccc1)c1ccccc1`, the outcome is reported as “inactive”.
In the case of `Cc1ccccc1[N+](=O)[O-]`, the outcome is reported as “inactive”.
For `CC(C)(O)C(=O)Nc1ccc([N+](=O)[O-])c(C(F)(F)F)c1`, the outcome was “inactive”.
For `OCC(O)CO`, the outcome was “inactive”.
In the case of `O=C(N[C@H]1CN2CCC1CC2)c1cc2ccoc2cn1`, the outcome is reported as “inactive”.
For `c1cc2ccc3cccc4ccc(c1)c2c34`, the outcome was “inactive”.
With `O=C(O)C(F)(F)C(F)(F)C(F)(F)C(F)(F)C(F)(F)F` the outcome was “inactive”.
With `N#Cc1ccc(N(CC(N)=O)CC(F)(F)F)cc1C(F)(F)F` the outcome was “inactive”.
In the case of `Oc1c(Cl)c(Cl)c(Cl)c(Cl)c1Cl`, the AC50 is reported as 50 µM (active) and 83.2 µM (active) and the outcome is reported as “inactive”.
With `Oc1ccc(Cl)cc1Cl` the outcome was “inactive”.
In the case of `C=CC(=O)NCNC(=O)C=C`, the outcome is reported as “inactive”.
With `ClC1=C(Cl)[C@]2(Cl)[C@@H]3[C@@H](Cl)[C@H]4O[C@H]4[C@@H]3C1(Cl)C2(Cl)Cl` the AC50 was 51.4 µM (active).
With `O=S(=O)(O)C(F)(F)C(F)(F)C(F)(F)C(F)(F)F` the outcome was “inactive”.
In the case of `ClC(Cl)=C(c1ccc(Cl)cc1)c1ccc(Cl)cc1`, the outcome is reported as “inactive” and the AC50 is reported as 130 µM (active) and 169 µM (active).
With `Cc1cc(O)ccc1Cl` the outcome was “inactive”.
With `O=C(NC(=O)c1c(F)cccc1F)Nc1cc(Cl)c(OC(F)(F)C(F)F)c(Cl)c1` the outcome was “inactive”.
For `NS(=O)(=O)C(F)(F)C(F)(F)C(F)(F)C(F)(F)C(F)(F)C(F)(F)C(F)(F)C(F)(F)F`, the outcome was “inactive” and the AC50 was 38.9 µM (active) and 50 µM (active).
In the case of `c1ccc(-c2ccccc2)cc1`, the outcome is reported as “inactive”.
For `CCCCCCCCOC(=O)c1ccccc1C(=O)OCCCCCCCC`, the outcome was “inactive”.
With `CN(C)c1nc(=O)n(C2CCCCC2)c(=O)n1C` the outcome was “inactive”.
With `CCOP(=S)(OCC)SCSC(C)(C)C` the AC50 was 100 µM (active) and 73.9 µM (active).
With `CC(c1ccc(O)cc1)(c1ccc(O)cc1)c1ccc(O)cc1` the AC50 was 2.64 µM (active).
With `ClC1=C(Cl)[C@]2(Cl)[C@@H]3[C@H]4C[C@H]([C@@H]5O[C@H]45)[C@@H]3[C@@]1(Cl)C2(Cl)Cl` the outcome was “inactive”.
With `C[C@]12CCC(=O)C=C1CC[C@@H]1[C@@H]2CC[C@]2(C)C(=O)CC[C@@H]12` the AC50 was 68.4 µM (active) and the outcome was “inactive”.
In the case of `Cc1ccccc1CO[C@@H]1C[C@@]2(C(C)C)CC[C@]1(C)O2`, the AC50 is reported as 14.7 µM (active).
